Compound activity as filed in PubChem BioAssay.
Hits are enriched below; roughly 11% of the tested compounds scored in any of these assays.
ALDH1A1 block = ALDH1A1 (human) enzyme inhibition; 220,000 compounds, 7.3% hits; P00352; Potency, µM (titrated, usually from 75.3 µM), actives largely listed as inhibitors; Purified ALDH1A1, NADH fluorescence, propionaldehyde substrate
Target sequence (P00352 whole entry, looked up): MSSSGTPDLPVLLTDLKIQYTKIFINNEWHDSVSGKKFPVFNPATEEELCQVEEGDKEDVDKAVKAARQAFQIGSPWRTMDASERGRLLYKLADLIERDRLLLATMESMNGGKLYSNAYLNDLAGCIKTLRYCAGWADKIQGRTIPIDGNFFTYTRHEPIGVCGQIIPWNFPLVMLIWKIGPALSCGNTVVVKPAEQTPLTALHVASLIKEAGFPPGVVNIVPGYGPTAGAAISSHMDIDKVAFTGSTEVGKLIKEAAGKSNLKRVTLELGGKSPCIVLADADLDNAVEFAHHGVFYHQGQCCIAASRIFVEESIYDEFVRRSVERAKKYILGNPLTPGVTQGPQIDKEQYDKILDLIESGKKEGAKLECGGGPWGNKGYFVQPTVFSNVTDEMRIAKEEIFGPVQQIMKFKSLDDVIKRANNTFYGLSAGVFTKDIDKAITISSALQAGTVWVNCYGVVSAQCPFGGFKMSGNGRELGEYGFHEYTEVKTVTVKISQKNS
PNC assembly inh = inhibitors of perinucleolar compartment assembly; PC3M PTB-GFP, PNC prevalence imaging, 16 h; stronger effect = lower value; activity change (PNC), negative = inhibition, % at 10 µM; 140,000 compounds, 3.1% hits; AID 2417;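 active means readout at or below -70, meaning at least 70% loss of cells showing the perinucleolar compartment, a nuclear body marking cancer cells; inconclusive means readout between -30 and a set limit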
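Compounds are pinned in duplicate onto adhered PC3M cells stably expressing GFP-tagged PTB and incubated 16 h at 37 C. Cells are then fixed, nuclei stained with Hoechst, and PNC-positive cells counted.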
HPGD block = blocks human HPGD enzyme activity; P15428; purified HPGD, NADH fluorescence kinetic, PGE2 substrate; Potency, µM, actives largely listed as inhibitors; 150,000 compounds, 4.3% hits; AID 894
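NADH formation kinetics: reaction with 30 uM PGE2 and 1 mM NAD+ (final), 20 nM enzyme, Tris-HCl pH 8 with Tween 20, after 15 min compound preincubation at room temperature. Fluorescence change, last versus first of five reads.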
A number is an active result; [ ] = remark or other dose. Unless noted, the call rests on the fitted dose curve; in most records, active means well fitted inhibition curve with a large enough effect (not every such curve was filed as active); inconclusive means small, poorly fitted or top-dose-only effect, or another doubt; inactive means no such curve, though single readings can be large or run the other way.

How did COc1cc(S(=O)(=O)Nc2ccc(C)cc2)ccc1N=Cc1c(C)[nH]n(-c2ccc(C)cc2)c1=O do in these assays?
ALDH1A1 block: inactive; PNC assembly inh: inactive; HPGD block: inactive

Results for Cc1[nH]nc(Sc2ccccn2)c1[N+](=O)[O-] ?
ALDH1A1 block: inactive; PNC assembly inh: inactive; HPGD block: inactive

What do the screens show for `O=c1cc(O)n(-c2ccccc2F)c(=S)[nH]1`?
ALDH1A1 block: inactive; PNC assembly inh: inactive; HPGD block: inactive

What do the screens show for `COC(=O)CN1C(=O)S/C(=C/c2cc(C)n(C)c2C)C1=O`?
ALDH1A1 block: 14µM; PNC assembly inh: inconclusive; HPGD block: inactive

How did COC(=O)/C(=C/c1ccco1)NC(=O)c1ccco1 do in these assays?
ALDH1A1 block: 10µM; PNC assembly inh: inactive; HPGD block: inactive

What do the screens show for `O=C(Nc1cccc2ccccc12)c1nn(C23CC4CC(CC(C4)C2)C3)cc1[N+](=O)[O-]`?
ALDH1A1 block: inconclusive; PNC assembly inh: inactive; HPGD block: inactive

How did COCCN(C(=S)Nc1c(C)cc(C)cc1C)C(C)c1cccnc1 (configuration not stated) do in these assays?
ALDH1A1 block: inconclusive; PNC assembly inh: inactive; HPGD block: 7.94µM

Results for CCCCOc1ccc(NC(=O)CCSc2nccn2C)cc1 ?
ALDH1A1 block: inactive

How did C=CCOC(=O)C1=C[C@H](c2coc3ccccc3c2=O)[C@@H](CCCO)[C@H](OCC)O1 do in these assays?
ALDH1A1 block: inactive

How did Cn1c(=O)c2c(SCc3cccnc3)nc(C3CC3)nc2n(C)c1=O do in these assays?
ALDH1A1 block: inactive; PNC assembly inh: inactive; HPGD block: inactive

How did O=C(O)CNC(=O)C(Cc1ccccc1)NC(=O)OCc1ccccc1 (configuration not stated) do in these assays?
ALDH1A1 block: inactive

Results for C/C(CCc1ccc2c(c1)OCO2)=N\N=C1\NC(=O)CC(C(=O)Nc2ccccc2F)S1 (configuration not stated) ?
ALDH1A1 block: inactive

Results for COc1ccc(C)cc1NC(=O)NCc1ccc(F)cc1 ?
ALDH1A1 block: inactive

How did CN(C1CCS(=O)(=O)C1)S(=O)C12CC3CC(CC(C3)C1)C2 (configuration not stated) do in these assays?
ALDH1A1 block: inconclusive; PNC assembly inh: -100; HPGD block: inactive

How did CC1=NN(C(=O)CCc2ccccc2)C(O)(c2ccncc2)C1 (configuration not stated) do in these assays?
ALDH1A1 block: inactive

How did CCc1ccc(OCC(=O)N/N=C\c2ccco2)c([N+](=O)[O-])c1 do in these assays?
ALDH1A1 block: inactive; PNC assembly inh: inactive; HPGD block: inactive

Results for CCN(CC)C(=O)c1ccccc1NS(C)(=O)=O ?
ALDH1A1 block: inactive

Results for COc1ccc(S(=O)(=O)Nc2ccc(O)c(Sc3ncn[nH]3)c2)cc1 ?
ALDH1A1 block: inactive; PNC assembly inh: inactive; HPGD block: inactive

What do the screens show for `Cn1c(SCC(=O)NNC(=O)Cc2ccccc2)nc2ccccc2c1=O`?
ALDH1A1 block: inactive

What do the screens show for `COC(=O)c1ccc(Cn2nc(C)c(Cl)c2C)o1`?
ALDH1A1 block: 28µM; PNC assembly inh: inactive; HPGD block: inactive

How did O=S(=O)(c1ccccc1)N1CCC[C@@]2(CCN(Cc3ccccc3)C2)C1 do in these assays?
ALDH1A1 block: inactive; HPGD block: inactive

What do the screens show for `CCOc1ccc(C(=O)Nc2cccc3ncccc23)cc1Br`?
ALDH1A1 block: inactive

How did C=CCC(O)c1ccccc1 (configuration not stated) do in these assays?
ALDH1A1 block: inactive; HPGD block: inactive

Results for COC(=O)c1cc(=O)nc2sc3cc(OC)ccc3n12 ?
ALDH1A1 block: 15.8µM; PNC assembly inh: inconclusive; HPGD block: inactive

What do the screens show for `O=C1CCCN1c1ccc(S(=O)(=O)N2CCCCC2)cc1[N+](=O)[O-]`?
ALDH1A1 block: inactive

How did O=C(NC(=S)Nc1ccc(N2CCCCC2)cc1)c1cccs1 do in these assays?
ALDH1A1 block: 22.4µM; PNC assembly inh: inconclusive; HPGD block: 31.6µM

What do the screens show for `Cc1cc(C)n(C(CC(=O)N2CCc3ccccc3C2)C(=O)O)n1` (configuration not stated)?
ALDH1A1 block: inactive; PNC assembly inh: -127; HPGD block: inactive

How did CC1CCN(S(=O)(=O)c2ccc(NC(=O)Cn3nnc(-c4ccccc4)n3)cc2)CC1 do in these assays?
ALDH1A1 block: inactive; PNC assembly inh: -100.0; HPGD block: inactive

What do the screens show for `Cc1nc2c(c(-c3ccccc3)c1C#N)C(=O)c1ccccc1-2`?
ALDH1A1 block: inconclusive; PNC assembly inh: inactive; HPGD block: inactive

What do the screens show for `CCCCC[C@H](O)/C=C/C=C\C=C\[C@@H](O)C/C=C\CCCC(=O)O`?
ALDH1A1 block: inactive; HPGD block: inactive

Results for Cc1ccc(OCCn2cc(Br)c(=O)[nH]c2=O)cc1 ?
ALDH1A1 block: 20µM; PNC assembly inh: inactive; HPGD block: inactive

What do the screens show for `CCOc1ccc(NC(=O)C(Cc2ccccc2)NC(=O)C2CCCCC2)cc1` (configuration not stated)?
ALDH1A1 block: inactive; PNC assembly inh: inactive; HPGD block: inactive

What do the screens show for `S=C(Nc1ccc2c(c1)Cc1ccccc1-2)Nc1ccc2c(c1)Cc1ccccc1-2`?
ALDH1A1 block: inactive[13.5 µM]; HPGD block: inactive

What do the screens show for `CC(=O)C1=C(C)NC(SCC(N)=O)=C(C#N)C1C` (configuration not stated)?
ALDH1A1 block: inconclusive; PNC assembly inh: inactive; HPGD block: inactive

How did CCN(CC(=O)Nc1ccc([N+](=O)[O-])cc1OC)CC(=O)NC(C)(C)C do in these assays?
ALDH1A1 block: inactive; PNC assembly inh: inactive; HPGD block: inactive

Results for CCN(CC)c1ccc(NC(=O)C2CC3CCC2C3)cc1 (configuration not stated) ?
ALDH1A1 block: 13µM; PNC assembly inh: inactive; HPGD block: 18µM

Results for COc1cc(/C=C/C(=O)O)ccc1O ?
ALDH1A1 block: inactive; HPGD block: inactive

How did COC(=O)c1ccc(OC(=O)c2cccnc2)cc1 do in these assays?
ALDH1A1 block: inactive; PNC assembly inh: inactive; HPGD block: inactive

What do the screens show for `COC(=O)C1=C(C)N(CCc2ccc(OC)c(OC)c2)C(=O)/C1=C\N(C)C`?
ALDH1A1 block: 14.1µM; PNC assembly inh: inactive; HPGD block: inactive

Results for c1ccc(N2CCN(c3ncccn3)CC2)cc1 ?
ALDH1A1 block: inactive; PNC assembly inh: inactive; HPGD block: inactive

How did O=C(Cc1cccc2ccccc12)N/N=C/c1ccc(Sc2nc3ccccc3s2)o1 do in these assays?
ALDH1A1 block: inactive; PNC assembly inh: inactive; HPGD block: inconclusive

What do the screens show for `O=C(c1cnn(C(=O)COc2ccccc2F)c1)c1cc(F)ccc1O`?
ALDH1A1 block: 0.398µM

How did O=C(CSc1ncnc2c1oc1ccccc12)NCc1ccco1 do in these assays?
ALDH1A1 block: 11.2µM; PNC assembly inh: inconclusive; HPGD block: 8.91µM

What do the screens show for `Cc1cccc(N2CCN(C(=O)c3ccc(Cl)c(S(=O)(=O)N4CCc5ccccc5C4)c3)CC2)c1C`?
ALDH1A1 block: inactive; PNC assembly inh: inactive; HPGD block: inactive

How did O=C(Nc1cccs1)Nc1ccccc1Cl do in these assays?
ALDH1A1 block: inconclusive; PNC assembly inh: -82; HPGD block: inconclusive

How did Nc1ccc(N2CCN(c3ccc(Cl)c(Cl)c3)CC2)cc1 do in these assays?
ALDH1A1 block: inactive; PNC assembly inh: inconclusive; HPGD block: inactive

What do the screens show for `CN(C)S(=O)(=O)c1cccc(NC(=S)N/N=C/c2cccc(O)c2)c1`?
ALDH1A1 block: inactive
